The values below come from PubChem BioAssay (NCATS).

Structures are written as SMILES. Values joined by “and” are separate entries in the source; they are usually repeats but may differ in a detail not shown here. Equal values may be shown once. Inconclusive results are not listed. Active and inactive are the calls of the source. Unless noted, calls come from the whole dose curve; as a rule, active = well fitted curve in the direction sought with a large enough effect; inconclusive = small, poorly fitted or top-dose-only effect, or another doubt; inactive = no such curve, though single readings can be large; an effect the other way counts as inactive or inconclusive.

Assay [1] in a line: Cellular Toxicity (caspase-3) SHSY5Y (AID 657). The conditions noted are these: SH-SY5Y caspase-3 activation; series mostly up to 91.7 µM. The procedure, abridged: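 SH-SY5Y human neuroblastoma cells, 1500/well, exposed to compound for 16 hours at 37 °C in complete medium. Caspase-3/7 activity read by Caspase-Glo luminescence after 1 hr at room temperature, normalized to DMSO and 10 uM staurosporine; AC50 from Hill fit.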

A short description of assay [2]: Cellular Toxicity (caspase-3) Mesangial (AID 660).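 Note: cells exposed to compound for 16 h before the caspase read.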 The conditions noted are these: mesangial cells, normalized: DMSO 0%, 100 µM tamoxifen 100%; series mostly up to 91.7 µM. In short, it runs like this: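 AC50 values come from Hill-equation fits of caspase 3/7 activation, measured as Caspase-Glo luminescence in human glomerular mesangial cells exposed to compound for 16 h at 37 °C; 100% set by 100 uM tamoxifen.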

Assay [3] in a line: MultiTox-Fluor Cytotoxicity Assay - LYMP1-001 - Live Cells (AID 947).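 Note: 0% = DMSO only and full inhibition = tetraoctylammonium bromide control.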 The conditions noted are these: LYMP1-001 lymphoblastoid cells, live-cell protease fluorescence viability; series mostly up to 92.2 µM.
Assay [4] is described as follows: MultiTox-Fluor Cytotoxicity Assay - LYMP1-002 - Live Cells (AID 955). Note: % is set by controls: 0 for no effect and ±100 for the full control effect. Conditions: LYMP1-002 lymphoblastoid live-cell protease fluorescence viability; series mostly up to 46.1 µM. In short, it runs like this:
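In this qHTS viability format, lymphoblastoid cells (LYMP1-002, human) received compound for 16 hr at 37 C. Fluorogenic GF-AFC cleavage by viable cells was detected at 405/510 nm after 1 h at room temperature.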

Assay [5] in a line: MultiTox-Fluor Cytotoxicity Assay - LYMP1-003 - Live Cells (AID 962).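 Note: 0% = DMSO only and full loss = 92 µM tetraoctylammonium bromide; cytotoxic hits lower the live-cell protease signal.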 The conditions noted are these: LYMP1-003 lymphoblastoid cells, MultiTox-Fluor live-cell protease fluorescence; series mostly up to 92.2 µM. In short, it runs like this: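 Human lymphoblastoid line LYMP1-003 in complete culture medium, treated 16 hr with titrated compounds. Viable cells quantified via cell-permeant GF-AFC substrate fluorescence; AC50 derived by Hill fitting.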

Assay [6] can be described thus: Cell Viability - LYMP2-023 (AID 975).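 Note: cellular ATP measured by luciferase luminescence as viability proxy; cells exposed to compound for 24 hours at 37 °C; plate controls were DMSO only for no effect and 92 µM tetraoctylammonium bromide control for full effect; nearly all actives have a fitted effect of over 55% in size.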 The conditions noted are these: LYMP2-023 lymphoblastoid cell viability; series mostly up to 92.2 µM. In short, it runs like this: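 In this qHTS, ATP-based luciferase luminescence (CellTiter-Glo) is quantified in human lymphoblastoid cells after 24 hr compound treatment at 37 C; tetraoctylammonium bromide serves as positive control. Concentration-response curves are Hill-fitted to give AC50.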

The nature of assay [7]: Cell Viability - LYMP2-022 (AID 987).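 Note: 0% = DMSO alone and full effect = tetraoctylammonium bromide at 92 µM; nearly all actives have a fitted effect of over 55% in size.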 The conditions noted are these: LYMP2-022 lymphoblastoid cell viability; series mostly up to 92.2 µM. In short, it runs like this:
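In this qHTS cytotoxicity screen, compound titrations were incubated 24 hr at 37 C with human lymphoblastoid cells in complete medium. Luciferase-based ATP luminescence provided the viability signal.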

Assay [8] concerns the target Vitamin D3 receptor (Homo sapiens) (UniProt P11473). The assay is described as follows: qHTS assay for small molecule agonists of vitamin D receptor signaling (AID 588543; calls by dose curve;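 note: 0% = DMSO basal and 100% = reference agonist control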). The conditions noted are these: HEK293T VDR-UAS-bla, beta-lactamase ratio, 16 h; series mostly up to 76.8 µM. The procedure, abridged:
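VDR-UAS-bla HEK293T cells, 2000/well, 2% charcoal-stripped FBS; compound titration 16 h at 37 C; CCF4 beta-lactamase ratio read. Normalized to 50 nM 1-alpha,25-dihydroxyvitamin D3 (100%) and DMSO; Hill fit gives EC50, efficacy.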
(In general: Quantitative high-throughput screening tests each substance at several concentrations.)

Assay [9] is described as follows: qHTS assay for small molecule agonists of retinoid X receptor alpha signaling (AID 588544; calls by dose curve;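 for activation: 0% = DMSO basal wells and 100% = reference agonist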). Conditions: HEK293T RXRa-UAS-bla, beta-lactamase reporter, 18 h; 530 nm emission.
For assay [10], the target named is Retinoic acid receptor RXR-alpha (Homo sapiens) (UniProt P19793). The description is as above. The conditions noted are these: HEK293T RXRa-UAS-bla, beta-lactamase reporter, 18 h; series mostly up to 76.7 µM.
The target in assay [11] is Thyroid hormone receptor beta (Homo sapiens) (UniProt P10828). The assay is described as follows: qHTS assay for small molecule agonists of thyroid hormone receptor beta signaling (AID 588545; calls by dose curve;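 note: 0% = DMSO only and 100% = 10 nM T3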). The conditions noted are these: TR-UAS-bla GripTite HEK 293, beta-lactamase ratio, agonist mode, 18 h; series mostly up to 76.7 µM. In short, it runs like this:
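TR-UAS-bla GripTite HEK 293 cells (2500/well, medium with 2% charcoal/dextran FBS) were treated in agonist mode for 18 h at 37 C, titrated. Beta-lactamase was read by CCF4 ratio after 2 h; normalized to 10 nM T3 (100%) and DMSO, Hill-fitted for EC50 and efficacy.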

Assay [12] can be described thus: qHTS assay for small molecule antagonists of retinoid X receptor alpha signaling (AID 588546; active = well fitted inhibition curve with a large enough effect in the signal ratio, with a control signal flat, not every such curve was filed as active; the % refers to the signal ratio;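 note: cells stimulated with 9-cis-retinoic acid as agonist; % is set by controls: 0 for no effect and ±100 for the full control effect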). Conditions: HEK293T RXRa-UAS-bla, beta-lactamase ratio, antagonist mode; measured here: W530 green channel, cytotoxicity proxy. The procedure, abridged:
(§1)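 Beta-lactamase reporter inhibition, read as CCF4 fluorescence ratio (ex 405, em 460/530 nm) after 2 h at RT. HEK293T UAS-bla cells, 2500/well, were stimulated with 9-cis-RA at 500 or 100 nM final alongside test compound for 18 h at 37 C.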

The target in assay [13] is Retinoic acid receptor RXR-alpha (Homo sapiens) (UniProt P19793). Described as above. The conditions noted are these: HEK293T RXRa-UAS-bla, beta-lactamase ratio, antagonist mode. In short, it runs like this: as §1
Assay [14] concerns the target Voltage-gated inwardly rectifying potassium channel KCNH2 (Homo sapiens) (UniProt Q12809). The assay is described as follows: qHTS Assay for Small Molecule Inhibitors of the Human hERG Channel Activity (AID 588834).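 Note: top concentration of the series differs between compounds; % is set by controls: 0 for no effect and ±100 for the full control effect; lower thallium flux fluorescence means stronger hERG block; nearly all actives have a fitted effect of over 50% in size.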 The conditions noted are these: U2OS BacMam hERG, FluxOR thallium flux fluorescence; series mostly up to 92.2 µM. The procedure, abridged:
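Thallium serves as surrogate for K+ influx through BacMam-delivered hERG in U2OS cells. Compounds are added for about 10 minutes after dye loading; stimulation buffer then starts flux, monitored kinetically on FDSS.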

Assay [15] can be described thus: qHTS assay for small molecule activators of the nuclear factor-kappa B (NF-kB) signaling pathway (AID 651749; active = well fitted activation curve with a large enough effect in the signal ratio; the % refers to the signal ratio; note: % of control where 0% means no effect). The conditions noted are these: NF-kB-bla ME-180 cells, beta-lactamase FRET ratio, 16 h; stronger effect = higher value. The procedure, abridged: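 NF-kB-bla ME-180 cells, 2,000/well; 23 nL compound or DMSO pinned; 16 hr, 37C/5% CO2; beta-lactamase FRET read-out.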

Assay [16] has as its target Tumor necrosis factor (Homo sapiens) (UniProt P01375). The assay can be described thus: qHTS assay to identify small molecules that stimulate Tumor Necrosis Factor-alpha (TNF-alpha) secretion (AID 651757; active = well fitted curve in the direction sought with a large enough effect in the signal ratio; the % refers to the signal ratio; note: 0% is about no effect). The conditions noted are these: Human cells, HTRF 665/615 ratio; series mostly up to 92.2 µM. In short, it runs like this:
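Using 3000 THP-1 cells per well, compounds and controls were applied for 17 hrs at 37 C. Detection followed with two labeled anti-TNF-alpha antibodies (cryptate donor, XL665 acceptor) for 3 hr at room temperature, measured by TR-FRET.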

The nature of assay [17]: qHTS assay to identify small molecules that stimulate interleukin-8 (IL-8) secretion (AID 651758; active = well fitted activation curve with a large enough effect in the signal ratio; the % refers to the signal ratio; note: 0% is about no effect). The conditions noted are these: HTRF ratio (665/615); series mostly up to 92.2 µM. The procedure, abridged: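 Compounds are added to THP-1 cells (2000 per well) and left 16 hrs at 37 C. A labeled anti-IL-8 antibody pair is then added, and IL-8 secretion is measured by time-resolved FRET after 1-3 hrs at room temperature.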

Assay [18] is described as follows: qHTS assay for small molecule agonists of the antioxidant response element (ARE) signaling pathway measured by Nrf2-dependant transcriptional activity - cell viability counter screen (AID 720653; active = well fitted curve in the direction sought with a large enough effect in the repeat runs; an effect the other way counts as inactive or inconclusive; note: % is set by controls: 0 for no effect and ±100 for the full control effect). The conditions noted are these: ARE-bla HepG2 viability, CellTiter-Glo ATP luminescence, 16 h; max response: stronger effect = lower value. In short, it runs like this:
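ARE-bla HepG2 cells treated with compounds for 16 h at 37C; this counter screen measures viability as intracellular ATP by CellTiter-Glo luminescence after 30 min at room temperature.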

Assay [19] can be described thus: qHTS assay for cell viability of the p53RE-bla HCT-116 cell line (AID 743292). Note: % is set by controls: 0 for no effect and ±100 for the full control effect; nearly all actives have a fitted effect of over 55% in size. The conditions noted are these: p53RE-bla HCT-116 viability, ATP luminescence, 16 h; series mostly up to 95 µM. In short, it runs like this: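 Viability of compound-treated p53RE-bla HCT-116 cells is taken from ATP-dependent luciferase luminescence. Treatment lasts 16 h at 37 C after a 5 h settling period; detection follows 30 min at room temperature.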

The target in assay [20] is Nuclear receptor subfamily 1 group I member 2 (Rattus norvegicus) (UniProt Q9R1A7). The assay is described as follows: qHTS assay for small molecule activators of the rat pregnane X receptor (rPXR) signaling pathway (AID 651751; call rule not given here; note: 0% is about no effect). The conditions noted are these: rPXR reporter cells, luciferase (One-Glo), 24 h.
Chain of Nuclear receptor subfamily 1 group I member 2 (Rattus norvegicus) (Q9R1A7 whole entry, looked up): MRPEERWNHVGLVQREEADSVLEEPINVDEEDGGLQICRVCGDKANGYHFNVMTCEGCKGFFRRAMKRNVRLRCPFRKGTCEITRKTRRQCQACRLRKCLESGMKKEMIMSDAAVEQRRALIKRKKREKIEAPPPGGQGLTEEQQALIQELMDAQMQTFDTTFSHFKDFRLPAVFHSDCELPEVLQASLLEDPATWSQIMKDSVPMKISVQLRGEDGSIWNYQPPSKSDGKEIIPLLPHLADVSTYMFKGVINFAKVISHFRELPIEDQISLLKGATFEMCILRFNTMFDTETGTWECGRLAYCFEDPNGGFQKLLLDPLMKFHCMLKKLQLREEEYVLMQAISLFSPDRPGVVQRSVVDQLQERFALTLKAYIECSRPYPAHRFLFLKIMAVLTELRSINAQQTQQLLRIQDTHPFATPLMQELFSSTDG

Chain of Retinoic acid receptor RXR-alpha (Homo sapiens) (P19793 whole entry, looked up): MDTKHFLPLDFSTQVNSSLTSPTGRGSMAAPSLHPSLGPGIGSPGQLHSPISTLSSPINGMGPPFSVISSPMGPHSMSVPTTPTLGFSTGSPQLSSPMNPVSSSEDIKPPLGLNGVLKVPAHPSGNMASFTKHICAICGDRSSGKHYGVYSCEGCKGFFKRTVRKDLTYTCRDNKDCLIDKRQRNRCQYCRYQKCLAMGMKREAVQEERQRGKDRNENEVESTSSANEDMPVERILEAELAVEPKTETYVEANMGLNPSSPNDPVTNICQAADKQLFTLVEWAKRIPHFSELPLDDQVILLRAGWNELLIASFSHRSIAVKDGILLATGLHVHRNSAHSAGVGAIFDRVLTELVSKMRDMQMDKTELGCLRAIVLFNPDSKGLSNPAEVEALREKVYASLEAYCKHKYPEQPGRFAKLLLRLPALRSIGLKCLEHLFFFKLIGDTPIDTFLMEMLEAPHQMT
Chain of Vitamin D3 receptor (Homo sapiens) (P11473 whole entry, looked up): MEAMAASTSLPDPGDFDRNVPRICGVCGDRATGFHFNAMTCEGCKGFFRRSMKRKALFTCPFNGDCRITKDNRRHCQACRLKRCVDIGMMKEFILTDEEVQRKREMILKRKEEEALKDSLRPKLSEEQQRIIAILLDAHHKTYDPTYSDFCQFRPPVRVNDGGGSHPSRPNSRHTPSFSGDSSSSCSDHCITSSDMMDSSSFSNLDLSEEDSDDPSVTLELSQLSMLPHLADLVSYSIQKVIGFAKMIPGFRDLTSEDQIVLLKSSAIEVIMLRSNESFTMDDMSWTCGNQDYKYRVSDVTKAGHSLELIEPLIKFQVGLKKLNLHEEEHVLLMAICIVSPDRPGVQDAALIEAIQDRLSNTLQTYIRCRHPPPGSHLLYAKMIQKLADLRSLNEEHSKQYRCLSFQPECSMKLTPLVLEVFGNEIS
Chain of Thyroid hormone receptor beta (Homo sapiens) (P10828 whole entry, looked up): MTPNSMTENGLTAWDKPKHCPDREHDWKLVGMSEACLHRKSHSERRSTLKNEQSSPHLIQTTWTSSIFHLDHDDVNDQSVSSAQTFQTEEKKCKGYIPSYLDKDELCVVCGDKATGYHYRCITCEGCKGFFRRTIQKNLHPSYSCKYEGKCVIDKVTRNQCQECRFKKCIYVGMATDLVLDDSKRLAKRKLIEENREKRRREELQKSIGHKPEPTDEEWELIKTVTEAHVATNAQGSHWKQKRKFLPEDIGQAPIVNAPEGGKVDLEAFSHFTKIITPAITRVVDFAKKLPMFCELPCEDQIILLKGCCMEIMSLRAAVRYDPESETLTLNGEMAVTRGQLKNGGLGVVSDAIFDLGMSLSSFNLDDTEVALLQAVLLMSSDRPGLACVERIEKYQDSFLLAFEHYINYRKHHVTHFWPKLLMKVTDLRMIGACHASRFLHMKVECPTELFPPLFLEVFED
Chain of Voltage-gated inwardly rectifying potassium channel KCNH2 (Homo sapiens) (Q12809 whole entry, looked up): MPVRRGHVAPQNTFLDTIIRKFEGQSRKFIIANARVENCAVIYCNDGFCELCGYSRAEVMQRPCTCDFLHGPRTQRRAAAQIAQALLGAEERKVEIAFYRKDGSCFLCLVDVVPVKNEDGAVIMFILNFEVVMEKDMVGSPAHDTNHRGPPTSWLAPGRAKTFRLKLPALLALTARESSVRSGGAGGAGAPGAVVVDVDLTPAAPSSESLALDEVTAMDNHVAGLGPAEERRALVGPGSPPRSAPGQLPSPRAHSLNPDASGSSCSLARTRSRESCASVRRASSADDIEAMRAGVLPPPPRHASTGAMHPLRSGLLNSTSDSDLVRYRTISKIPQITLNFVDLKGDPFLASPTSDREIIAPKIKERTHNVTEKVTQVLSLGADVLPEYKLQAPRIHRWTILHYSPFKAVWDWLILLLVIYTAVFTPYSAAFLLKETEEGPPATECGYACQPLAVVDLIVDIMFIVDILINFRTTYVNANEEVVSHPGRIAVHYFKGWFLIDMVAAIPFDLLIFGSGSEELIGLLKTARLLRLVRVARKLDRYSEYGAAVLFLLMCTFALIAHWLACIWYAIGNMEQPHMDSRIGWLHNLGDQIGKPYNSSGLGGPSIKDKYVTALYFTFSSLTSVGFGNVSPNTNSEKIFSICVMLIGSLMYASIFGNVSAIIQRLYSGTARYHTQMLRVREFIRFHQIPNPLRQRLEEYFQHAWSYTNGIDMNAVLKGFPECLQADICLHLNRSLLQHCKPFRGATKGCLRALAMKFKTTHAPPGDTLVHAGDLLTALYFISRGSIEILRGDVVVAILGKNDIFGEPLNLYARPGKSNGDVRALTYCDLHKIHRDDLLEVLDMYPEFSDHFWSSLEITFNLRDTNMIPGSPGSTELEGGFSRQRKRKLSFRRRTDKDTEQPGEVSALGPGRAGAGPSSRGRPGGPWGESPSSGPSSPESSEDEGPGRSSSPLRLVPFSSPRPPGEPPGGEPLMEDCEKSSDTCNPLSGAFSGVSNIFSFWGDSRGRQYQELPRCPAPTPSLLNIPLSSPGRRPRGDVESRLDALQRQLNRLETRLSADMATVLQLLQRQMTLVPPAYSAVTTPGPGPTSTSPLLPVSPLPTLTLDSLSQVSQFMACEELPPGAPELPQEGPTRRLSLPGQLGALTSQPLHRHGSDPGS
Chain of Tumor necrosis factor (Homo sapiens) (P01375 whole entry, looked up): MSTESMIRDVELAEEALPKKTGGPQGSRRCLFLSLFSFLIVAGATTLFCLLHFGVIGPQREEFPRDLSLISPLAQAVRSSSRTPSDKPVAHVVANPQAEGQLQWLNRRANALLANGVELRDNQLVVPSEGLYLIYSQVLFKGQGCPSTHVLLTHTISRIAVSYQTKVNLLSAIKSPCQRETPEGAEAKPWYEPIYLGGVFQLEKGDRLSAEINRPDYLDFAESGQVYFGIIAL

For `CC(CCC(=O)O)(c1ccc(O)cc1)c1ccc(O)cc1`, the Potency result in [1], in assay [3], in assay [5], in assay [6], in assay [7] and in assay [8] was “inactive” each time. Moreover, the Potency result in assay [10], in assay [11], in assay [14], in assay [16], in assay [17] and in assay [19] was “inactive” each time. Further, the molecule was called inactive in assay [2] and in [4]. In addition, the max response in assay [9] was -8.9% and -10.2%; in [12] it was 0.685% and -9.17%; in [13], 11.2% (inactive) and 0.834% (inactive); in [18], -5.33% (inactive) and -3.83% (inactive); in assay [20] it was -1.81% (inactive) and -3.54% (inactive). For the same molecule, the activation in [15] was 0.0681% (inactive) and 0.181% (inactive).
